According to PubChem BioAssay (EPA / NIEHS):
Records with an inconclusive call do not appear. The source made the active and inactive calls. The calls were made as follows: active = hit-call score of the fitted dose curve at least 0.9, where 1 is the maximum; inconclusive = response in the unintended direction; inactive = score below 0.9.

Each compound was assayed on alkyl and aryl transferase (GSTA2), GSTA2 (gene 2939) (assay: CLD_GSTA2_48hr: CellzDirect (CLD) Gene Expression Assay for alkyl and aryl transferase (GSTA2) at 48 hours (AID 2283708);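 also: active means mRNA induction above DMSO vehicle baseline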).
Experimental: CLD_48hr is a cell-based, multiplexed-readout assay that uses hepatocyte, a human liver primary cell, with measurements taken at 48 hours after chemical dosing in a 96-well plate.CLD_GSTA2_48hr is one of 16 assay component(s) measured or calculated from the CLD_48hr assay. It is designed to make measurements of mRNA induction, a form of inducible reporter, as detected with chemiluminescence signals by Quantitative Nuclease Protection Assay (qNPA) technology.Data from the assay component CLD_GSTA2_48hr was analyzed at the endpoint, CLD_GSTA2_48hr, in the positive analysis fitting direction relative to DMSO as the negative control and baseline of activity. Using a type of inducible reporter, gain-of-signal activity can be used to understand changes in the reporter gene as they relate to the gene GSTA2. Furthermore, this assay endpoint can be referred to as a primary readout. To generalize the intended target to other relatable targets, this assay endpoint is annotated to the transferase intended target family, where subfamily is alkyl and aryl transferase.
Human hepatocyte cultures were treated daily for two consecutive days with fresh dosing solutions containing appropriate concentrations of the 320 ToxCast chemicals (chemical identities were blinded to CellzDirect and other ToxCast collaborators), vehicle control (0.2% DMSO), and positive control inducers as summarized in Table 1. […] These replicate data, coupled with internal replicates designed within the blinded ToxCast chemical library, provided additional data to evaluate interindividual differences between hepatocyte preparations and their potential impact on chemical profiles.Cell morphology and integrity were evaluated using phase-contrast microscopy as an indicator of hepatocyte cell health (Tyson & Green, 1987). Cultures for each treatment group (i.e., media, vehicle [0.2% DMSO], positive control inducers [multiple concentrations], and the ToxCast chemicals [multiple concentrations]) were observed and cell morphology was assessed relative to vehicle control cultures at each harvest time point (0, 6, 24, or 48 h). […] Images were evaluated at the conclusion of the study to assess changes in cell integrity and account for the effects of chemical exposure on uncharacteristic changes in concentration-dependent gene expression profiles. The results from these determinations of apparent cytotoxicity were annotated (yes/no) alongside the corresponding qNPA data for reference.At the conclusion of each treatment period, hepatocyte cultures (96-well) were washed with 1 volume of HBSS, lysed by addition of 25 ul ArrayPlate lysis buffer (HTG, Tucson, AZ), and 70 ul/well of Denaturation Oil, denatured by incubation at 95C for 10 min, and frozen at approximately -70C until analysis by nuclease protection assay (qNPA) (Roberts et al., 2007). For qNPA analysis, cell lysates were thawed at 50C for approximately 30 min, qNPA probes were added, and samples were incubated at 95C for 10 min to begin the detection process by denaturing the target RNA, dissociating the duplexes and secondary structure hybridization. At the conclusion of the hybridization period, S1 nuclease reagent was added to each sample to digest all nonprotected nucleotides at 50C for 60-90 min. At the conclusion of the S1 nuclease digestions, all reactions were stopped by transfer of all the samples to fresh plates containing stop solution and incubated at 95C for 15 min to deactivate the enzyme, dissociate the mRNA/ DNA probe heterodimers, and hydrolyze the resulting single stranded mRNA, leaving a stoichiometric amount of single-stranded DNA nuclease protection probe, unmodified in sequence, as the only intact oligonucleotide left in the sample. Neutralization solution was subsequently applied to cooled (room temperature) plates, and samples were transferred to ArrayPlates for overnight incubations at 50Cto allow probes to be captured onto programmed locations on the ArrayPlates. […]

Row | Structure (SMILES) | outcome | AC50
1 | c1ccc(Nc2ccccc2)cc1 | inactive | 
2 | CC(C)(c1ccc(O)cc1)c1ccc(O)cc1 | inactive | 
3 | COc1nc(C)nc(NC(=O)NS(=O)(=O)c2ccccc2OCCCl)n1 | inactive | 
4 | O=C(Nc1ccc([N+](=O)[O-])cc1Cl)c1cc(Cl)ccc1O | inactive | 
5 | CCCCC(CC)COC(=O)c1ccccc1C(=O)O (stereo unspecified) | inactive | 
6 | C#CCOC(=O)[C@@H](C)Oc1ccc(Oc2ncc(Cl)cc2F)cc1 | inactive | 
7 | COc1c(Cl)ccc(Cl)c1C(=O)O | inactive | 
8 | CCCN(CCC)C(=O)SCC | inactive | 
9 | CCC(C)OC(=O)N1CCCCC1CCO (stereo unspecified) | inactive | 
10 | Oc1ccc(C(c2ccc(O)cc2)C(Cl)(Cl)Cl)cc1 | inactive | 
11 | Cc1nn(C)c(Oc2ccccc2)c1C=NOCc1ccc(C(=O)OC(C)(C)C)cc1 | inactive | 
12 | CCOC(=O)NCCOc1ccc(Oc2ccccc2)cc1 | inactive | 
13 | COCCO | inactive | 
14 | CCCCC(CC)CN1C(=O)C2C3C=CC(C3)C2C1=O (stereo unspecified) | inactive | 
15 | CCCCOC(=O)[C@@H](C)Oc1ccc(Oc2ccc(C(F)(F)F)cn2)cc1 | inactive | 
16 | CCCOC(=O)NCCCN(C)C | inactive | 

Row | Structure (SMILES) | outcome | AC50
17 | CCOC(=O)[C@H](C)Oc1ccc(Oc2nc3ccc(Cl)cc3o2)cc1 | inactive | 
18 | CCCCCOC(=O)COc1cc(N2C(=O)C3=C(CCCC3)C2=O)c(F)cc1Cl | inactive | 
19 | CCSC(=O)N(CC(C)C)CC(C)C | inactive | 
20 | CCOC(=O)COc1cc(-n2ncc(C(F)(F)F)c(C)c2=O)c(F)cc1Cl | inactive | 
21 | N#CSCSc1nc2ccccc2s1 | inactive | 
22 | COC(=O)c1ccc(CNS(C)(=O)=O)cc1S(=O)(=O)NC(=O)Nc1nc(OC)cc(OC)n1 | inactive | 
23 | CCOC(=O)C(C)Oc1ccc(Oc2nc3ccc(Cl)cc3o2)cc1 (stereo unspecified) | inactive | 
24 | CCNc1nc(N)nc(Cl)n1 | inactive | 
25 | CC1(C)C(C=C(Cl)Cl)C1C(=O)OCc1cccc(Oc2ccccc2)c1 (stereo unspecified) | inactive | 
26 | CSC(=O)c1cccc2nnsc12 | inactive | 
27 | COC(=O)c1c(Cl)nn(C)c1S(=O)(=O)NC(=O)Nc1nc(OC)cc(OC)n1 | inactive | 
28 | CC(C)(C)[C@@H](O)[C@@H](Cc1ccc(Cl)cc1)n1cncn1 | inactive | 
29 | CCCN(CCC)c1c([N+](=O)[O-])cc(C(F)(F)F)c(N)c1[N+](=O)[O-] | inactive | 
30 | C=CCOC(Cn1ccnc1)c1ccc(Cl)cc1Cl (stereo unspecified) |  | 36.7 µM (active)
31 | CCCCCCC(C)OC(=O)COc1nc(F)c(Cl)c(N)c1Cl (stereo unspecified) | inactive | 
